In PubChem BioAssay (EPA / NIEHS) one finds outcome and AC50 data, which are given here for ten compounds.

SMILES strings stand for the structures. Results filed as inconclusive are left out. Active and inactive are the calls of the source. How the source made its calls: active means hit-call score of the fitted dose curve at least 0.9, where 1 is the maximum; inconclusive means response in the unintended direction; inactive means score below 0.9.

Chain of Nucleoli Translocation, AR (gene 367) (P10275 whole entry, looked up, the tested form may be a part): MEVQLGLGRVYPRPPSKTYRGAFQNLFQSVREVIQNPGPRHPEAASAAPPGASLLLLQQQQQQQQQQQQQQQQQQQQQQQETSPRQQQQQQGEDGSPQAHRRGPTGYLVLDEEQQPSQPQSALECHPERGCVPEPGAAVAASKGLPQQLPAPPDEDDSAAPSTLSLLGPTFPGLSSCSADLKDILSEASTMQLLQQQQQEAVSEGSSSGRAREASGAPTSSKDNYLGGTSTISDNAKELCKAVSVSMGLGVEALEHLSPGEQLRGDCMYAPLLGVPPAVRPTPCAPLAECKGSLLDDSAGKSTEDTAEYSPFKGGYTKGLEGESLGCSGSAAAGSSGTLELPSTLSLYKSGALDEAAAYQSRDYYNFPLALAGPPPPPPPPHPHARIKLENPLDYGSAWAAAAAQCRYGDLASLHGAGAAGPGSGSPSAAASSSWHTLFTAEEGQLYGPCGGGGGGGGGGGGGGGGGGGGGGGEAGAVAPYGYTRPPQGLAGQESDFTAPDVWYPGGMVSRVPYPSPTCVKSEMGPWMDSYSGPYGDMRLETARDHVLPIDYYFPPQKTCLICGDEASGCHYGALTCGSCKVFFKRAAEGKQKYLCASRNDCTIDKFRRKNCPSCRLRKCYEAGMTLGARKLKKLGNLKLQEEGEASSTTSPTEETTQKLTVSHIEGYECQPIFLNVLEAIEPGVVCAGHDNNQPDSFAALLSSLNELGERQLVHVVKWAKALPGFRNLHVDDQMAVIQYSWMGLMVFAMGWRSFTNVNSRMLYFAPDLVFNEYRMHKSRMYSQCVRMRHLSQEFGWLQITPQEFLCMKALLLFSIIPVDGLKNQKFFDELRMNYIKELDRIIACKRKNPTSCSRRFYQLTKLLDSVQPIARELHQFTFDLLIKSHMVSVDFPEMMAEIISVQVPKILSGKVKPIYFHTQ

The target in this assay is Nucleoli Translocation, AR (gene 367) (UniProt P10275). Briefly: UPITT_HCI_U2OS_AR_TIF2_Nucleoli_Agonist: University of Pittsburgh U2OS Androgen Receptor-Transcriptional Intermediary Factor 2 (AR-TIF2) Agonism High Content Imaging Assay for Nucleoli Translocation (AID 2283998). An excerpt:
UPITT_AR_TIF2_PPIB is a cell-based, high-content imaging assay that uses U2OS, a human osteosarcoma cell line, expressing a human androgen receptor fused to red fluorescent protein and the coactivator TIF2 fused to green fluorescent protein. UPITT_HCI_U2OS_AR_TIF2_Nucleoli_Agonist is one of four assay components measured from the UPITT_AR_TIF2_PPIB assay. It is designed to make measurements of red fluorescence localized in the nucleolar region of the cell nucleus as detected with high-content fluorescent imaging.Data from the assay component UPITT_HCI_U2OS_AR_TIF2_Nucleoli_Agonist was analyzed into 1 assay endpoint. This assay endpoint, UPITT_HCI_U2OS_AR_TIF2_Nucleoli_Agonist, was analyzed in the positive analysis fitting direction relative to DMSO as the baseline of activity. Using a type of binding reporter, measures of receptor for gain-of-signal activity can be used to understand the binding at the pathway-level as it relates to the gene AR.
Daughter plates containing 2 uL of 10 mM compounds in DMSO were prepared and replicated from the 384-well Library of Pharmacologically Active Compounds (LOPAC) master plates using the Bravo outfitted with a 384-well transfer head. Aluminum adhesive plate seals were applied with an Abgene Seal-IT 100 (Rochester, NY) plate sealer, and the plates were stored at -20 C in a Matrical MatriMinistore (Spokane, WA) automated compound storage and retrieval system. For screening, LOPAC daughter plates were withdrawn from -20C storage, thawed to ambient temperature, centrifuged 1-2 min at 50 g, and the plate seals were removed before the transfer of 98 uL of serum-free tissue culture medium (SFM) into wells using the BioTek Microflo liquid handler (BioTek, Winooski, VT) to generate a 200 uM intermediate stock concentration of library compounds (2.0% DMSO). The diluted compounds were mixed by repeated aspiration and dispensation using a 384-well P30 dispensing head on the Evolution P3 (EP3) liquid handling platform (PerkinElmer, Waltham, MA) and then 5 uL of diluted compounds was transferred to the wells of assay plates. In the LOPAC screen, compounds were individually tested at a final concentration of 20 uM (0.2% DMSO). After the diluted compounds had been transferred from the daughter plates to the primary HCS assay plates, aluminum adhesive plate seals were applied and the diluted daughter plates were stored frozen at -20C. To confirm active compounds identified in the primary screen, we withdrew the LOPAC daughter plates containing the 200 uM intermediate concentration of library compounds (2.0% DMSO) from -20C storage, thawed them to ambient temperature, centrifuged them for 1-2 min at 50 g, and removed the plate seals. A work list was generated to direct the Multiprobe Janus liquid handling platform (PerkinElmer) to cherry pick 75 uL from the wells of the diluted daughter plates that were flagged active in the primary screen and to reformat these into a 384-well plate hit confirmation daughter plate. Five microliters of primary HCS active compounds was then transferred into triplicate wells of assay plates using a 384-well P30 dispensing head on the Evolution P3 (EP3) liquid handling platform (PerkinElmer). […] Daughter plates containing 2 uL of the serially diluted compounds in DMSO were prepared and replicated from the 384-well serial dilution master plates using the Bravo outfitted with a 384-well transfer head. Aluminum adhesive plate seals were applied and plates were stored at -20C. For testing in the bioassays, daughter plates were withdrawn from -20C storage, thawed to ambient temperature, centrifuged for 1-2 min at 50 g, and the plate seals were removed before the transfer of 38 uL of SFM into wells using the BioTek Microflo liquid handler (BioTek) to generate an intermediate stock concentration of library compounds ranging from 1.95 to 500 uM (5.0% DMSO). […]
For the compound `CN(C)C(=S)SSC(=S)N(C)C`, the result was inactive. Turning to `Cc1ccc(-c2c(Cl)nc(C#N)n2S(=O)(=O)N(C)C)cc1`, the outcome was inactive. For `N#Cc1nn(-c2c(Cl)cc(C(F)(F)F)cc2Cl)c(N)c1S(=O)C(F)(F)F` (stereo not given), the outcome was inactive. For `Cc1cc(Cl)ccc1OCC(=O)O`, the compound was classed as inactive. One may read the AC50 as the midpoint of the concentration-response curve, whichever way the signal moves. For the compound `O=C(Nc1ccccc1)Nc1ccnc(Cl)c1`, the AC50 was 84.5 µM (active). For `CCCCNC(=O)n1c(NC(=O)OC)nc2ccccc21`, the compound was classed as inactive. The same measure, in the same setting: next, `N#CC(CCc1ccc(Cl)cc1)(Cn1cncn1)c1ccccc1` (stereo not given): “inactive”.

For `CC(C)Oc1cc(-n2nc(C(C)(C)C)oc2=O)c(Cl)cc1Cl`, the compound was called inactive.

Regarding `CS/C(C)=N/OC(=O)N(C)SN(C)C(=O)O/N=C(\C)SC`, the AC50 is 70.8 µM (active).

Turning to `CCCC1COC(Cn2cncn2)(c2ccc(Cl)cc2Cl)O1` (stereo not given), the AC50 was 92.8 µM (active).
